Six1-Eya2 blk – blocks human Six1 binding to Eya2; Q15475+O00167; AlphaScreen GST-Six1/His-Eya2 binding, biochemical; stronger effect = lower value; activity change, % (no concentration beside the values); hit rate 0.56% among 360,000; AID 651725
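Six1/Eya2 binding was read as AlphaScreen signal after compounds were pinned into GST-Six1 plus His-tagged Eya2 (5X stock 250/500 nM) in pH 8.0 Tris/NaCl/TCEP buffer, beads added, then incubated 1 h, 37 C, dark.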
L3MBTL1 block – blocks human L3MBTL1 | Potency, µM (doses to about 57.1 µM), for the others: at the highest dose activity, negative = inhibition, most hits filed as inhibitors | AlphaScreen L3MBTL1–H3K9me1 peptide binding | hit rate 0.66% among 230,000 | AID 485360 | Q9Y468; active = well fitted inhibition curve with a large enough effect; inconclusive = small, poorly fitted or top-dose-only effect; inactive = no such curve, though single readings can be large or run the other way; also: potency is read from the fitted curve at half-maximal effect; nearly all actives have a fitted effect of over 60% in size
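L3MBTL1 (50 nM) pre-complexed 30 min with biotinylated H3(1-15)K9me1 peptide (75 nM), then compounds added for 30 min at room temperature; AlphaScreen streptavidin donor/nickel chelate acceptor beads (10 ug/mL final) read after 30 min dark incubation.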
CtBP-E1A blk – inhibitors of CtBP/E1A interaction | AlphaScreen GST-E1A/His-CtBP binding, 1536-well; stronger effect = lower value | activity change, % (test concentration not listed) | hit rate 0.49% among 340,000
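Homogeneous bead-based format: GST-tagged E1A captured on glutathione donor beads, His-tagged CtBP on nickel acceptor beads; compounds precede bead addition by 2 h at 37 °C.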
JMJD2E inh – JMJD2E (human) inhibition. B2RXH2. JMJD2E catalytic domain, FDH-coupled NADH fluorescence (FDH is formaldehyde dehydrogenase). Potency, µM (highest dose often 57.1 µM), for inactives: top-dose activity change, negative = inhibition, actives largely listed as inhibitors. hit rate 1.6% among 230,000. AID 2147; active = well fitted inhibition curve with a large enough effect, not every such curve was filed as active; inconclusive = small, poorly fitted or top-dose-only effect, or another doubt; inactive = no such curve, though single readings can be large or run the other way;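 also: potency is read from the fitted curve at half-maximal effect; 0% = wells with enzyme and -100% = buffer wells without enzyme; nearly all actives have a fitted effect of over 50% in size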
Active calls of the source: *; [ ] = remark or other dose. Many of the other results were omitted from the sample, so hits are more common in it than they were. Rule as the data show it, unless noted: active = activity change below about -65%; inconclusive = mostly about -30% to -63%; inactive = weaker than that. Unless noted, % is scaled to controls: 0 for no effect and ±100 for the full control effect.

What do the screens show for `O=C(CSc1nnc(-c2cccnc2)o1)Nc1ccc(F)cc1`?
Six1-Eya2 blk: 0.9; CtBP-E1A blk: 2.3

How did NC[C@@H]1O[C@H](C23CC4CC(CC(C4)C2)C3)Cc2c1ccc(O)c2O do in these assays?
Six1-Eya2 blk: -15.9; CtBP-E1A blk: inconclusive; JMJD2E inh: 22.4µM*

What do the screens show for `O=C(O)/C=C/c1cccnc1`?
Six1-Eya2 blk: -18.8; L3MBTL1 block: 8.7%; CtBP-E1A blk: 2.3; JMJD2E inh: 5.4%

Results for COc1ccccc1/C=N/NC(=O)CSc1cc(C)nc2ccccc12 ?
Six1-Eya2 blk: -6.9; L3MBTL1 block: 5.0%; CtBP-E1A blk: -3.7; JMJD2E inh: 5.8%

What do the screens show for `O=C(O)CCCCCN1C(=O)/C(=C/c2ccncc2)SC1=S`?
Six1-Eya2 blk: -5.7; L3MBTL1 block: 5.4%; CtBP-E1A blk: 1.4; JMJD2E inh: 22.4µM*

Results for COc1cc(O)c(C=NN2C(=O)CSC2=S)c(OC)c1 ?
Six1-Eya2 blk: -87.2*; CtBP-E1A blk: inconclusive

What do the screens show for `CN(C)c1ccc(N=Nc2ccccc2C(=O)OCC(=O)N2CCCC2)cc1`?
Six1-Eya2 blk: inconclusive; L3MBTL1 block: -16.8%; CtBP-E1A blk: -30.0; JMJD2E inh: 1.3%

What do the screens show for `CC1=C(C(N)=O)C(c2ccccc2)n2nc(-c3ccncc3)nc2N1` (stereo not drawn)?
Six1-Eya2 blk: 1.2; L3MBTL1 block: -1.3%; CtBP-E1A blk: 16.0; JMJD2E inh: -8.3%

Results for CCOC(=O)Cc1nnc(NC(=O)C(CC)Sc2nnc3c4ccccc4n(C)c3n2)s1 (stereo not drawn) ?
Six1-Eya2 blk: inconclusive; L3MBTL1 block: -6.1%; CtBP-E1A blk: -71.0*; JMJD2E inh: 0.7%

How did COC(=O)c1ccc(COc2ccc(/C=N/Nc3cccc(C(=O)O)c3)cc2)cc1 do in these assays?
Six1-Eya2 blk: -17.1; L3MBTL1 block: 25.1µM*; CtBP-E1A blk: -8.2; JMJD2E inh: -28.9%

What do the screens show for `Oc1ccc(CNc2ccc(F)cc2)c2cccnc12`?
Six1-Eya2 blk: -89.8*; L3MBTL1 block: 31.6µM*; CtBP-E1A blk: -90.5*; JMJD2E inh: 7.94µM*

How did O=C(CSc1nnc(COc2ccc(Cl)cc2)o1)N1CCCCC1 do in these assays?
Six1-Eya2 blk: 2.4; CtBP-E1A blk: 1.5

How did COc1ccc(NC2=C(NCCO)C(=O)c3ccccc3C2=O)cc1 do in these assays?
Six1-Eya2 blk: -28.5; L3MBTL1 block: inconclusive; CtBP-E1A blk: -23.1; JMJD2E inh: inconclusive

How did CC(C)[C@@H](CC(=O)N[C@@H]1CCNC[C@H]1C(=O)N[C@H](CC(=O)N[C@@H](CCC(=O)O)CC(=O)O)Cc1c[nH]c2ccccc12)NC(=O)C[C@H](CO)NC(=O)[C@@H]1CCCC[C@H]1N do in these assays?
JMJD2E inh: 5.9%

Results for O=C(Nc1nc(-c2ccccn2)cs1)c1cc(Cl)ccc1[N+](=O)[O-] ?
Six1-Eya2 blk: -91.0*; L3MBTL1 block: 10µM*; CtBP-E1A blk: inconclusive; JMJD2E inh: inconclusive

How did COc1ccc2c(c1)O[C@@H](c1cccc(C(F)(F)F)c1)[C@H](OC(=O)NCCOc1ccccc1)C2=O do in these assays?
JMJD2E inh: 5.6%

How did O=S(=O)(O)c1ccc(O)c2cc(Nc3ccccc3)ccc12 do in these assays?
Six1-Eya2 blk: -72.9*; CtBP-E1A blk: -29.1

What do the screens show for `Cn1c(=O)c(C(=O)NNC(=O)c2ccccc2Br)c(O)c2ccccc21`?
Six1-Eya2 blk: -65.8*; CtBP-E1A blk: inconclusive

Results for O=C1NNC(c2ccccc2)=N/C1=C\c1ccco1 ?
Six1-Eya2 blk: -14.0; L3MBTL1 block: inconclusive; CtBP-E1A blk: -7.7; JMJD2E inh: -14.3%

What do the screens show for `CCCCN1/C(=C/c2ccc3ccccc3[n+]2CC)Sc2ccccc21`?
Six1-Eya2 blk: -6.9; L3MBTL1 block: -18.9%; CtBP-E1A blk: -7.4; JMJD2E inh: 14.1µM*

What do the screens show for `COc1ccccc1NC(=S)NNC(=O)c1nn(C)c(C)c1Cl`?
Six1-Eya2 blk: -28.9; CtBP-E1A blk: inconclusive; JMJD2E inh: 14.1µM*

How did CCOc1ccc(NC(=O)CCC(=O)c2ccc(F)cc2)cc1 do in these assays?
Six1-Eya2 blk: 5.3; L3MBTL1 block: 5.9%

What do the screens show for `CCCCc1nc2c(c3c1C[C@H](C)OC3)CN(S(=O)(=O)c1ccc(C)cc1)CC2`?
JMJD2E inh: -1.4%[11.4 µM]

What do the screens show for `S=C(Nc1ccc(Oc2ccccc2)cc1)NC1CCCCCC1`?
Six1-Eya2 blk: -15.3; L3MBTL1 block: -1.5%; CtBP-E1A blk: -16.5; JMJD2E inh: -3.1%

What do the screens show for `Cc1ccc(OCCN2CCN(CC(O)Cn3c4ccccc4c4ccccc43)CC2)cc1` (stereo not drawn)?
L3MBTL1 block: inconclusive; JMJD2E inh: 8.91µM*

Results for Cc1ccc(OC(C)C(=O)N2CCN(c3ccccn3)CC2)cc1 (stereo not drawn) ?
Six1-Eya2 blk: 2.0; CtBP-E1A blk: 0.4
